This is an account of results in PubChem BioAssay (NCATS).

Inconclusive results are not listed. Where a call stands in place of a potency, no number is given. Activity calls are given as the source filed them. Calls come from the whole dose curve.
Potency is the fitted concentration of half-maximal effect.

This assay is described as follows: Primary qHTS for Vero E6 cytotoxicity: counterscreen for inhibitors of SARS-S pseudo-typed particle cell entry (AID 1479150). As to conditions: cell viability; series mostly up to 57.1 µM. Background: In qHTS, concentration-response curves come from the screen itself.
As for `CO[C@@H]1[C@@H](OC(N)=O)[C@@H](O)[C@H](Oc2ccc3c(O)c(NC(=O)c4ccc(O)c(CC=C(C)C)c4)c(=O)oc3c2C)OC1(C)C`, the Potency entry is “inactive”. As to `NC(N)=NC(=O)Cc1c(Cl)cccc1Cl`, the Potency entry is “inactive”. Still for that read-out and setting: the value for `CCOc1cc(OCC)c(C(=O)CCC(=O)O)cc1OCC` was “inactive”.

Regarding `COc1ccc(C(=O)c2ccccc2)c(O)c1`, the Potency entry was “inactive”. On the same count and under the same terms, the value for `C[C@]12CC[C@H]3[C@@H](CCC4=CC(=O)CC[C@@H]43)[C@@H]1CC[C@@H]2OC(=O)CCc1ccco1` was “inactive”.

`Cn1c(=O)c2[nH]c(Br)nc2n(C)c1=O`: the Potency result was “inactive”. Still for that read-out and setting: the value for `C[C@H](NC(CCc1ccccc1)C(=O)O)C(=O)N1CCC[C@H]1C(=O)O` (stereo partly drawn) was “inactive”. With `CC1(C)O[C@@H]2C[C@H]3[C@@H]4CCC5=CC(=O)C=C[C@]5(C)[C@@]4(F)[C@@H](O)C[C@]3(C)[C@]2(C(=O)CO)O1`, the Potency result is “inactive”. Still for that read-out and setting: to `COc1c2occc2cc2ccc(=O)oc12` belongs “inactive”.

As to `CC(CC(C#N)(c1ccccc1)C(C)C)N(C)C` (stereo not drawn), the Potency result is “inactive”. For `NCC(=O)CCC(=O)O`, the Potency entry is “inactive”.

On to `CCCCCCCCCCCCSCCOCCO`, for which the Potency entry was “inactive”.

Consider `c1ccc(-c2nc[nH]c2-c2ccccc2)cc1`, for which the Potency entry is “inactive”. On the same count and under the same terms, the value for `O=C(O)c1ccccc1S` was “inactive”; that for `O=P(O)(O)C(O)(Cn1ccnc1)P(=O)(O)O` was “inactive”. On the same count and under the same terms, the value for `CC(O)(P(=O)(O)O)P(=O)(O)O` was “inactive”; that for `Cc1cc(C)c(NC(=O)CN(CC(=O)O)CC(=O)O)c(C)c1Br` was “inactive”; that for `Cc1ccc(C(C)C)c(O)c1` was “inactive”. On the same count and under the same terms, the value for `Nc1ncnc2nc[nH]c12` was “inactive”.

With `S=P(N1CC1)(N1CC1)N1CC1`, the activity change, negative = cytotoxicity was -9.38% [at 0.573 µM] (inactive). As for `O=c1[nH]c(=O)n([C@H]2CCCO2)cc1F`, the Potency entry is “inactive”. On the same count and under the same terms, the value for `C=CCc1ccc(O)c(OC)c1` was “inactive”; that for `CC(C(=O)O)c1ccc2c(c1)CC(=O)c1ccccc1S2` (stereo not drawn) was “inactive”; that for `COC(=O)c1cccnc1` was “inactive”. `Cc1cc(NS(=O)(=O)c2ccc(N)cc2)nc(C)n1`: the Potency entry was “inactive”. The same measure, in the same setting: to `CC1CC(OC(=O)c2ccccc2O)CC(C)(C)C1` (stereo not drawn) belongs “inactive”; to `C[C@](O)(CS(=O)(=O)c1ccc(F)cc1)C(=O)Nc1ccc(C#N)c(C(F)(F)F)c1`, “inactive”.

Take `Clc1ccc2nsnc2c1NC1=NCCN1`: the Potency result was “inactive”.

For `O=C(CCOCCOCCOCCOCCC(=O)Nc1c(I)cc(I)c(C(=O)O)c1I)Nc1c(I)cc(I)c(C(=O)O)c1I`, the Potency result is “inactive”. As for `Cc1ccc(C(=O)c2ccc(CC(=O)O)n2C)cc1`, the Potency entry was “inactive”. Same read-out and setting: the value for `O=c1oc2ccccc2c(O)c1Cc1c(O)c2ccccc2oc1=O` was “inactive”.

Regarding `CN1C(CSCC(F)(F)F)Nc2cc(Cl)c(S(N)(=O)=O)cc2S1(=O)=O` (stereo not drawn), the Potency entry is “inactive”. On the same count and under the same terms, the value for `CC(C)c1ccc2oc3nc(N)c(C(=O)O)cc3c(=O)c2c1` was 7.94 µM (active); that for `NCCCCCC(=O)O` was “inactive”.

For `O=C(O)CCCC[C@@H]1SC[C@@H]2NC(=O)N[C@@H]21`, the Potency result was “inactive”. The same measure, in the same setting: to `CC(=O)OCC1=C(C(=O)O)N2C(=O)[C@@H](NC(=O)Cc3cccs3)[C@H]2SC1` belongs “inactive”; to `COc1ccc(NS(=O)(=O)c2ccc(N)cc2)nn1`, “inactive”; to `CCO[C@H](Cc1ccc(OCCc2ccc(OS(C)(=O)=O)cc2)cc1)C(=O)O`, “inactive”.
